From PubChem BioAssay (NCI)
This is part of a sample that, as a whole, favours compounds with a hit. Of some 83,000 tested, about 20% had one in any assay.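 Compound tested at a single concentration for 48 hours in 96-well plates; a percent growth value below 10 was scored as active.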 Values without a mark were called inactive. Activity calls are given as the source filed them.

test system: HOP-92 NSCLC; assay: NCI-60 one-dose screen, 48 h (100 = growth as untreated, 0 = no growth, -100 = all killed); conditions: 10 µM unless noted

Structure (SMILES) | growth
N#CSc1c[nH]c2cccc(/C=C/C(=O)/C=C(O)/C=C/c3cccc4[nH]cc(SC#N)c34)c12 | -72% (active)
COCCn1cc(-c2csc(-c3c[nH]c4ccc(Br)cc34)n2)c2cccnc21 | 2.14% (active)
N#CC1CCc2c(c(-c3ccc4nc(N)sc4c3)nc3ccc4[nH]ncc4c23)C1 (stereo unspecified) | 70.3%
NS(=O)(=O)c1ccc(-c2cc(-c3nnc(SCC(=O)Nc4ccc(C(=O)/C=C/c5ccc(Cl)cc5)cc4)n3-c3ccccc3)c3ccccc3n2)cc1 | 93.1%
O=C(Nc1cc(Cl)ccc1O)c1cccc(Nc2ccnc(C(F)(F)F)c2)c1 | 53.6%
CC/C(Cc1ccccc1)=C(\c1ccc(OCCCN(C)C)cc1)c1ccc(OC(=O)NCc2ccccc2)cc1 | 38.6%
Clc1c(Cl)[n+](Cc2ccc3ccccc3c2)cn1Cc1ccc2ccccc2c1 | -12.1% (active)
CSC(SC)=C(C#N)c1nc2ccccc2s1 | -12.8% (active)
O=C(CN1CCCCCC1)Nc1nc2ccc(NCc3ccc(Cl)cc3)cc2s1 | 90.9%
CCC1S/C(=N\N=C(\C)c2cc3cc(Cl)ccc3o2)N(c2ccccc2)C1=O (stereo unspecified) | 71%
Cc1ccc(C)c(/C=C2\CN(C(=O)OC(C)(C)C)C/C(=C\c3cc(C)ccc3C)C2=O)c1 | 91.3%
COc1ccc(-c2n[nH]c(=O)c3nc(NC(=S)Nc4ccc(Oc5ccccc5)cc4)sc23)cc1 | 90.1%
O=C1/C(=C\c2ccccn2)c2ccccc2N1c1c(Cl)cccc1Cl | -7.93% (active)
Cc1ncc(C(=O)Nc2ccc(CN3CCN(C)CC3)c(C(F)(F)F)c2)cc1C#Cc1cnc(N)c2ncccc12 | 14.7%
CNC(=O)c1cc(Oc2ccc3c(c2)sc2nc(-c4ccc(OC)cc4)cn23)ccn1 | 35%
O=C1Nc2c(C(=O)O)cccc2/C1=N/c1n[nH]c(=S)s1 | 96.1%
COC(=O)c1ccc(NC(=O)Nc2ccc(C(=O)OC)cc2)cc1 | 85.7%
COc1ccc(/C=C/C(c2cc(OC)c(OC)c(OC)c2)n2ccnc2)cc1O (stereo unspecified) | 30.5%

Structure (SMILES) | growth
Cc1nc2sc(C(=O)Nc3cccc(Br)c3C)c(N)c2cc1C(O)c1ccccc1 (stereo unspecified) | 24%
C=C1C(=O)O[C@H]2[C@H]1CC/C(COC(=O)/C=C/C(=O)OC/C1=C/CC[C@@]3(C)O[C@H]3[C@H]3OC(=O)C(=C)[C@@H]3CC1)=C\CC[C@@]1(C)O[C@@H]21 | 19%
COc1ccc(-c2ccc(-c3ccc(C(=N)N)nc3)s2)cc1Cl | 84.4%
COc1cc(/C=N/Nc2ccc(Br)cc2)cc(OC)c1OC | 98.2%
C#CCOc1cccc(-c2ncnc3cc(NC(=O)C=C)ccc23)c1 | 14.9%
O=c1ccc(=O)n(-c2nc(-c3ccc([N+](=O)[O-])cc3)cs2)[nH]1 | 103%
CCCCCCCCCCCCCCCCCC1=NC(C)(C)CN1CC(C)O (stereo unspecified) | 43.6%
CC1=C(C(=O)Nc2nc(-c3ccc(Cl)cc3)cs2)[C@H](c2ccc(O)cc2)NC(=O)N1 | 100%
O=C(Cn1nnc2ccccc21)N/N=C/c1c[nH]c2ccccc12 | 57.7%
Cn1c(=O)c2[nH]c(SCC(=O)Nc3ccc(C(=O)/C=C/c4ccccc4Cl)cc3)nc2n(C)c1=O | 65%
O=c1nc(-c2ccccc2)c2cc(-c3ccc(C(F)(F)F)nc3)ccc2[nH]1 | 105%
CN(C)S(=O)(=O)Oc1ccc(-c2sc3cc(OS(=O)(=O)N(C)C)ccc3c2C(=O)c2ccc(OCCN3CCCCC3)cc2)cc1 | 28.5%
O=S(=O)(NCCCNc1nccc(-c2c(-c3cccc(F)c3)nc3occn23)n1)c1ccc(F)cc1 | 61.4%
Cc1ccc(-c2nc(N3CCNCC3)c3oc(-c4ccc(C)cc4)nc3n2)cc1 | 88.9%
COc1ccc(Cn2cc3c(c2-c2ccccc2)CCc2cnoc2-3)cc1 | 52.2%
CC(C)(C)n1cc(-c2ccnc(NCCCNS(=O)(=O)c3ccc(C(F)(F)F)cc3)c2)c(-c2cccc(F)c2)n1 | 90.1%
O=C(/C=C/c1ccccc1)c1ccc(Nc2nc(Nc3ccc(F)cc3)nc(Nc3ccc(Cl)cc3)n2)cc1 | 48.1%
COc1ccc2c(c1)/C(=N/c1n[nH]c(=S)s1)C(=O)N2 | 92.8%
